We go through 25 compounds from PubChem BioAssay (NCATS).

The target of assay [1] is Cellular tumor antigen p53 (Homo sapiens) (UniProt P04637). Briefly: Primary qHTS for small molecule compounds that upregulate eGFP-tagged delta133p53alpha (in N-terminal) cells. (AID 2060322). Also: nearly all actives have a fitted effect of over 75% in size. Also: potency is read from the fitted curve at half-maximal effect.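 As to activation: series mostly up to about 56 µM; 0% = DMSO vehicle and 100% = reference activator.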 The conditions noted are these: NCI-H358 eGFP-delta133p53alpha fluorescence, 24 h; activation: active compounds read high. The essentials: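 NCI-H358 cells pre-induced 24 h with 10 ng/ml doxycycline to express N-terminal eGFP-delta133p53alpha, then dosed 24 h at 37C without doxycycline; fixed, Hoechst-stained, GFP intensity by laser scanning cytometry, normalized to DMSO (0%) and 57.5 uM 5-azacytidine (100%).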
For orientation: In qHTS, concentration-response curves come from the screen itself.

Assay [2] deals with Aldehyde dehydrogenase, mitochondrial (Homo sapiens) (UniProt P05091). Briefly: qHTS for Inhibitors of the Aldehyde Dehydrogenase Family (ALDH2) Primary screen (AID 2061308).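 Also: plate controls were vehicle for no effect and reference inhibitor for full effect; nearly all actives have a fitted effect of over 55% in size.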
Assay [3] addresses Retinaldehyde dehydrogenase 3 (Homo sapiens) (UniProt P47895). Briefly: qHTS for Inhibitors of the Aldehyde Dehydrogenase Family (ALDH1A3) Primary screen (AID 2061315).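 Also: plate controls were DMSO vehicle for no effect and reference inhibitor for full effect.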

SMILES strings stand for the structures. “And” between values parts separate entries of the source, which are not always exact repeats. Identical values can stand only once. Results filed as inconclusive are left out. A number with no mark means an inactive call. The source made the active and inactive calls. Calls follow the shape of the dose curve; as a rule, active = well fitted curve in the direction sought with a large enough effect; inconclusive = small, poorly fitted or top-dose-only effect, or another doubt; inactive = no such curve, though single readings can be large; an effect the other way counts as inactive or inconclusive.

Cellular tumor antigen p53 (Homo sapiens), sequence (P04637 whole entry, looked up): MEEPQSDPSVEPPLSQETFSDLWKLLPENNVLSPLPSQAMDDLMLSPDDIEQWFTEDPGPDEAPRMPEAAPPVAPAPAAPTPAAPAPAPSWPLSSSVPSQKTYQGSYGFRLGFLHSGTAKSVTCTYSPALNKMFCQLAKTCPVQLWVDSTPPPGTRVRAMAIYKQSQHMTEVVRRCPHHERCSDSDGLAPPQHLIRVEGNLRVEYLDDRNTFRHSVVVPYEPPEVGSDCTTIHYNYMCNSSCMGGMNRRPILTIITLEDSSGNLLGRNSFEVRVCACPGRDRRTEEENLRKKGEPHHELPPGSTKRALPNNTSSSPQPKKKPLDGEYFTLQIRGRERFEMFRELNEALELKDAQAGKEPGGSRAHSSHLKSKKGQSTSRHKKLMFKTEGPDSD

`CC1(CO)CC2C(O)C(=O)C3(CO)CC3(C)C2C1` (stereo not given): the activation in assay [1] was -2.29%. Moreover, the Potency entry in assay [2] and in assay [3] was “inactive” throughout.

For `C=C(C(=O)O)[C@H]1C[C@]2(C)[C@@H](O)CC[C@]23O[C@H]1C[C@@H]3C`, the activation in assay [1] is 18.8%. Further, the Potency entry in assay [2] and in assay [3] was “inactive” in each case.

On to `O=C(CCCN1CC=C(n2c(=O)[nH]c3ccccc32)CC1)c1ccc(F)cc1`, for which the activation in assay [1] was 17.5% and 4.33%. The Potency entry in assay [2] and in assay [3] was “inactive” in each case.

With `C=C(C)C1Cc2c(ccc3c2OCC(c2ccc(O)cc2O)C3)O1` (stereo not given), the activation in assay [1] is 32.1%. Also, the Potency entry in assay [2] and in assay [3] was “inactive” throughout.

On to `C[C@H]1CC(=O)C2=C(C1)C(O)C(O)[C@@]1(O)[C@H]2C(=O)c2cccc(O)c2[C@@H]1O` (stereo not given in full), for which, in assay [1], the activation was 3.05%. In addition, the Potency result in assay [2] and in assay [3] was “inactive” in each case.

For `C=C1C(=O)O[C@@H]2/C=C(\C)C(=O)/C=C/[C@](C)(O)C[C@@H](OC(=O)C(C)C)[C@@H]12`, the Potency in assay [1] was 2950 nM (active). Further, the Potency result in assay [2] and in assay [3] was “inactive” throughout.

Take `C[C@H](C(=O)NC1CCCC1)N(C(=O)Cn1nnc(-c2ccc3c(c2)OCO3)n1)C1CCCCC1`: the activation in assay [1] is 9%. Besides, the Potency result in assay [2] and in assay [3] was “inactive” throughout.

Consider `COc1cc(C#N)ccc1S(=O)(=O)Nc1ccc2c(c1)cc(C)c(=O)n2C`, for which, in assay [1], the activation is -7%. Also, the Potency entry in assay [2] and in assay [3] was “inactive” in each case.

Consider `CC1CC[C@]2(C(=O)O)CC[C@]3(C(=O)O)C(=CCC4[C@@]5(C)CC[C@H](OC6OC(C)C(O)C(OC7OC(CO)C(O)C(O)C7O)C6O)C(C)(C)C5CC[C@]43C)C2C1C` (stereo not given in full), for which the activation in assay [1] was -8.04%. The Potency result in assay [2] and in assay [3] was “inactive” each time.

Regarding `C[C@@H]1O[C@@H](O[C@@H]2[C@@H](O)[C@@H](O)[C@H](O[C@@H]3[C@@H](O)[C@@H](O[C@]4(CO)O[C@H](CO)[C@@H](O)[C@@H]4OC(=O)/C=C/c4ccc(O)cc4)O[C@H](CO)[C@H]3OC(=O)/C=C/c3ccc(O)cc3)O[C@H]2C)[C@H](O)[C@H](O)[C@H]1O`, the activation in assay [1] is 3.82%. In addition, the Potency entry in assay [2] and in assay [3] was “inactive” throughout.

Take `CC1CCCC(SCC(O)C(=O)O)CC(=O)c2c(O)cc(O)cc2CC(=O)O1` (stereo not given): in assay [1], the activation was -1.53%. Also, the Potency entry in assay [2] and in assay [3] was “inactive” each time.

`C=C1CCC2C(OC(=O)C2(O)COC(C)=O)C2C(=C)C(O)CC12` (stereo not given): the activation in assay [1] was -3.82%. Further, the Potency result in assay [2] and in assay [3] was “inactive” each time.

`Fc1cccc(CN(C2=NCCN2)c2c(Cl)cccc2Cl)c1`: in assay [1], the activation is -15%. The Potency result in assay [2] and in assay [3] was “inactive” in each case.

With `COC(=O)C12C(=O)C(C)=C(O)C1(C)C(C)=CC1C34CCC(OC3=O)C(C)(C)C4CCC12C` (stereo not given), the activation in assay [1] was -16%. Further, the Potency result in assay [2] and in assay [3] was “inactive” throughout.

With `C=C1C(OC(C)=O)CCC2(C)CC3(OC)OC(=O)C(C)=C3CC12` (stereo not given), in assay [1], the activation was 17.9%. Moreover, the Potency result in assay [2] and in assay [3] was “inactive” in each case.

As to `C[C@@H]1C(=O)OC[C@H]2C(C(=O)O)=C[C@@H]3CC(C)(C)C[C@]312`, the activation in assay [1] is -6.87%. Also, the Potency result in assay [2] and in assay [3] was “inactive” throughout.

`COc1cc2occc2c(O[C@@H]2O[C@H](CO)[C@@H](O)[C@H](O)[C@H]2O)c1CCC(=O)O`: in assay [1], the activation was 9.16%. The Potency result in assay [2] and in assay [3] was “inactive” throughout.

Consider `CC1CCC23COC(=O)C2=CC(O)CC3C1(C)CCC1=CC(=O)OC1O` (stereo not given), for which the activation in assay [1] was 0.763%. In addition, the Potency entry in assay [2] and in assay [3] was “inactive” each time.

Turning to `C/C(=C\C(=O)C[C@@]12C(=O)O[C@]3(C)CC[C@H]1C[C@H]23)C(N)=O`, the activation in assay [1] was 9.92%. In addition, the Potency entry in assay [2] and in assay [3] was “inactive” each time.

Take `CC(=O)OC1CC(C)(C(=O)O)CC2C3=CC(=O)C4C5(C)CCC(OC6OC(C(=O)O)C(O)C(O)C6OC6OC(C(=O)O)C(O)C(O)C6O)C(C)(C)C5CCC4(C)C3(C)CCC12C` (stereo not given): in assay [1], the activation is -4.46%. The Potency entry in assay [2] and in assay [3] was “inactive” throughout.

In the case of `CC[C@@H](O)C[C@@H]1C(C)=C[C@@H]2CCCC[C@@H]2[C@@]1(C)C(=O)O`, the activation in assay [1] was -6.87%. Moreover, the Potency entry in assay [2] and in assay [3] was “inactive” in each case.

Consider `COc1ccc(CN2CCN(CCCSc3cc(C(C)(C)C)c(O)c(C(C)(C)C)c3)CC2)c(OC)c1OC`, for which, in assay [1], the activation was 16.3%. Also, the Potency entry in assay [2] and in assay [3] was “inactive” throughout.

Consider `C=C1CCC2C(C)(C)C(O)CCC2(C)C1CCC(C)CCOC(=O)CCC(=O)O` (stereo not given), for which the activation in assay [1] is -3.82%. Moreover, the Potency result in assay [2] and in assay [3] was “inactive” in each case.

`COc1cc2nc(=NC(=O)c3cccnc3)n3c(c2cc1OC)NCC3`: the activation in assay [1] is 3.34%. The Potency entry in assay [2] and in assay [3] was “inactive” each time.

On to `CC1(C)CCC2(C(=O)O)C(O)CC3(C)C(=CCC4C5(C)CCC(OC6OC(CO)C(O)C(O)C6OC6OC(CO)C(O)C(O)C6OC6OCC(O)(CO)C6O)C(C)(C)C5CCC43C)C2C1` (stereo not given), for which the activation in assay [1] is -18.3%. Also, the Potency entry in assay [2] and in assay [3] was “inactive” in each case.
